The values that follow come from PubChem BioAssay (EPA / NIEHS).

Inconclusive results are not listed. Calls of active or inactive are those of the source. How the source made its calls: active means hit-call score of the fitted dose curve at least 0.9, where 1 is the maximum; inconclusive means response in the unintended direction; inactive means score below 0.9.

For test [1], the target named is human Caspase 2 (CASP2), CASP2 (gene 835) (UniProt P42575). Put plainly: NVS_ENZ_hCASP2: NovaScreen (NVS) Enzymatic Assay for human Caspase 2 (CASP2) (AID 2283135). In short, it runs like this:
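E. coli-expressed enzyme in a cell-free protease assay, fluorescence read 1 h after dosing. Compounds at 25 uM in duplicate, with concentration-response up to 50 uM for hits; loss of signal against DMSO baseline.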

Test [2] deals with human Phosphatase and Tensin Homolog (PTEN), PTEN (gene 5728) (UniProt P60484). Put plainly: NVS_ENZ_hPTEN: NovaScreen (NVS) Enzymatic Assay for human Phosphatase and Tensin Homolog (PTEN) (AID 2283203). A digest of the protocol:
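Cell-free recombinant human PTEN with fluorescent substrate; product separated by electrophoretic mobility shift and read by fluorescence 1 h after dosing. Primary screen in duplicate at 25 uM, actives followed in concentration series versus DMSO.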

Test [3] addresses human Tyrosine Protein Kinase Receptor Tie-2 (Tie2), TEK (gene 7010) (UniProt Q02763). Put plainly: NVS_ENZ_hTie2: NovaScreen (NVS) Enzymatic Assay for human Tyrosine Protein Kinase Receptor Tie-2 (Tie2) (AID 2283225). In short, it runs like this: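 Recombinant human Tie2 kinase activity was read cell-free by fluorescence with electrophoretic mobility shift, 1 hour after dosing. The screen used 25 uM in duplicate, then concentration-response up to 50 uM. Signal loss was scored against DMSO.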

In test [4] the target is rat Corticotropin Releasing Factor Receptor (CRF), Crhr1 (gene 58959) (UniProt P35353). Put plainly: NVS_GPCR_rCRF: NovaScreen (NVS) G Protein-Coupled Receptor Assay for rat Corticotropin Releasing Factor Receptor (CRF) (AID 2283300). In short, it runs like this: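 Rat cortical membranes used as receptor source in a radioligand competitive displacement binding assay; scintillation read 2 h after dosing. Primary screen run in duplicate at 25 uM; loss of signal versus DMSO baseline indicates binding.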

The target in test [5] is human Aurora Kinase A - serine/threonine-protein Kinase 6 (AurA), AURKA (gene 6790) (UniProt O14965). Briefly: NVS_ENZ_hAurA: NovaScreen (NVS) Enzymatic Assay for human Aurora Kinase A - serine/threonine-protein Kinase 6 (AurA) (AID 2283142). In short, it runs like this: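 Cell-free enzymatic assay with human Aurora A, 1 hour after dosing. Fluorescent substrate turnover detected after electrophoretic mobility shift separation of substrate and product. Screened at 25 uM, actives retested in concentration-response up to 50 uM.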

For test [6], the target named is human Mitogen-Activated Protein Kinase 1 (MAPK 1), MAPK1 (gene 5594) (UniProt P28482). Briefly: NVS_ENZ_hMAPK1: NovaScreen (NVS) Enzymatic Assay for human Mitogen-Activated Protein Kinase 1 (MAPK 1) (AID 2283175). In short, it runs like this: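 Cell-free recombinant human MAPK1 enzymatic assay, fluorescence/electrophoretic mobility shift read at 1 h; loss of signal vs DMSO. Primary screen in duplicate at 25 uM; actives (e.g. ≥30% inhibition) run as concentration-response up to 50 uM.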

The test system of test [7] is rat Monoamine Oxidase, MAO-A, Peripheral (MAOAP), gene 29253. Briefly: NVS_ENZ_rMAOAP: NovaScreen (NVS) Enzymatic Assay for rat Monoamine Oxidase, MAO-A, Peripheral (MAOAP) (AID 2283237). In short, it runs like this:
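Rat liver mitochondrial membranes served as the MAO-A source, with enzyme activity measured by radiometric scintillation counting 1.17 hours after dosing. Loss of signal was fitted against DMSO; primary screen used 25 uM in duplicate, follow-up used concentration series.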

Test [8] addresses Voltage-dependent N-type calcium channel subunit alpha-1B (Rattus norvegicus) (UniProt Q02294). Put plainly: NVS_IC_rCaChN: NovaScreen (NVS) Ion Channel Assay for rat Calcium Channel, Type N (CaChN) (AID 2283317).
The target of test [9] is rat Oxytocin Receptor (OXT), Oxtr (gene 25342) (UniProt P70536). Briefly: NVS_GPCR_rOXT: NovaScreen (NVS) G Protein-Coupled Receptor Assay for rat Oxytocin Receptor (OXT) (AID 2283330). In short, it runs like this: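 Radioligand displacement on rat uterine membranes, 1 h incubation, filter-based scintillation counting. Chemicals were screened in duplicate at 25 uM, and those passing threshold were retested in concentration-response up to 50 uM. Loss of binding was fitted versus DMSO.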

Test [10] concerns the target human Fibroblast Growth Factor Receptor 1 (FGFR1), FGFR1 (gene 2260) (UniProt P11362). Briefly: NVS_ENZ_hFGFR1: NovaScreen (NVS) Enzymatic Assay for human Fibroblast Growth Factor Receptor 1 (FGFR1) (AID 2283159). In short, it runs like this:
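Cell-free recombinant kinase with fluorescent substrate, product separated by electrophoretic mobility shift; read 1 hour after dosing, loss of signal relative to DMSO. Initial screen in duplicate at 25 uM, actives followed in concentration series.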

Test [11] deals with human MET Proto-Oncogene, Receptor Tyrosine Kinase (MET), MET (gene 4233) (UniProt P08581). Briefly: NVS_ENZ_hMet: NovaScreen (NVS) Enzymatic Assay for human MET Proto-Oncogene, Receptor Tyrosine Kinase (MET) (AID 2283180). A digest of the protocol:
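Cell-free MET kinase assay using recombinant protein and fluorescent substrate, with mobility-shift separation; read 1 h after dosing. Primary duplicate at 25 uM; actives in singleton concentration-response to 50 uM maximum. Signal loss versus DMSO.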

The target in test [12] is human Ephrin type-A Receptor 2 (EphA2), EPHA2 (gene 1969) (UniProt P29317). Briefly: NVS_ENZ_hEphA2: NovaScreen (NVS) Enzymatic Assay for human Ephrin type-A Receptor 2 (EphA2) (AID 2283155). In short, it runs like this: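 Cell-free recombinant EphA2 kinase with specific substrate, 1 h, fluorescence with electrophoretic mobility-shift separation of substrate and product. Primary screen at 25 uM in duplicate; hits retested in singleton concentration-response up to 50 uM, referenced to DMSO.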

Test [13] concerns the target human Protein Tyrosine Phosphatase Receptor Type C (PTPRC), PTPRC (gene 5788) (UniProt P08575). Briefly: NVS_ENZ_hPTPRC: NovaScreen (NVS) Enzymatic Assay for human Protein Tyrosine Phosphatase Receptor Type C (PTPRC) (AID 2283212). In short, it runs like this: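 Yeast-extracted human PTPRC used in a cell-free colorimetric enzyme activity read-out, 1 h after dosing. Primary screen in duplicate at 25 uM; actives rerun in concentration-response up to 50 uM, DMSO as baseline.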

Test [14] deals with human p21 Activated Kinase 4 (PAK4), PAK4 (gene 10298) (UniProt O96013). Briefly: NVS_ENZ_hPAK4: NovaScreen (NVS) Enzymatic Assay for human p21 Activated Kinase 4 (PAK4) (AID 2283189). In short, it runs like this:
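Cell-free recombinant human PAK4 activity assay; fluorescent substrate and product separated by electrophoretic mobility shift, read 1 h after dosing. Initially tested in duplicate at 25 uM, relative to DMSO baseline.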

Test [15] concerns rat Monoamine Oxidase, MAO-A, Central (MAOAC), gene 29253. Put plainly: NVS_ENZ_rMAOAC: NovaScreen (NVS) Enzymatic Assay for rat Monoamine Oxidase, MAO-A, Central (MAOAC) (AID 2283243).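 Further: potency refers to inhibition seen as signal drop below DMSO baseline.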 A digest of the protocol:
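Steps: rat brain protein extract dosed with test chemical (25 uM, duplicate, primary); incubated 1.5 h; radiolabelled product separated from substrate and counted. Signal loss versus DMSO scored as inhibition.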

The target of test [16] is Protein deacetylase HDAC6 (Homo sapiens) (UniProt Q9UBN7). Put plainly: NVS_ENZ_hHDAC6: NovaScreen (NVS) Enzymatic Assay for human Histone Deacetylase 6 (HDAC6) (AID 2283164). A digest of the protocol:
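Recombinant human HDAC6 with fluorescent substrate, 1 h; product separated from substrate by electrophoretic mobility shift. Primary screen in duplicate at 25 uM; actives retested singly in concentration-response up to 50 uM, fitted relative to DMSO.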

In test [17] the target is rat Monoamine Oxidase, MAO-B, Central (MAOBC), Maob (gene 25750) (UniProt P19643). Put plainly: NVS_ENZ_rMAOBC: NovaScreen (NVS) Enzymatic Assay for rat Monoamine Oxidase, MAO-B, Central (MAOBC) (AID 2283238). A digest of the protocol:
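Rat brain tissue extract served as the cell-free MAO-B source; enzyme activity was read by scintillation counting 1.17 hours after compound addition. Loss of signal versus DMSO baseline was fitted; primary single-concentration screen at 25 uM, follow-up concentration-response up to 50 uM.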

The target in test [18] is human Ephrin type-B Receptor 2 (EphB2), EPHB2 (gene 2048) (UniProt P29323). Put plainly: NVS_ENZ_hEphB2: NovaScreen (NVS) Enzymatic Assay for human Ephrin type-B Receptor 2 (EphB2) (AID 2283156). A digest of the protocol:
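Recombinant kinase with fluorescent substrate, product separated by electrophoretic mobility shift, read 1 h after dosing. Duplicate 25 uM screen, then singleton concentration-response to 50 uM max; loss of signal versus DMSO.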

human Tyrosine Protein Kinase Receptor Tie-2 (Tie2), TEK (gene 7010), sequence (Q02763 whole entry, looked up): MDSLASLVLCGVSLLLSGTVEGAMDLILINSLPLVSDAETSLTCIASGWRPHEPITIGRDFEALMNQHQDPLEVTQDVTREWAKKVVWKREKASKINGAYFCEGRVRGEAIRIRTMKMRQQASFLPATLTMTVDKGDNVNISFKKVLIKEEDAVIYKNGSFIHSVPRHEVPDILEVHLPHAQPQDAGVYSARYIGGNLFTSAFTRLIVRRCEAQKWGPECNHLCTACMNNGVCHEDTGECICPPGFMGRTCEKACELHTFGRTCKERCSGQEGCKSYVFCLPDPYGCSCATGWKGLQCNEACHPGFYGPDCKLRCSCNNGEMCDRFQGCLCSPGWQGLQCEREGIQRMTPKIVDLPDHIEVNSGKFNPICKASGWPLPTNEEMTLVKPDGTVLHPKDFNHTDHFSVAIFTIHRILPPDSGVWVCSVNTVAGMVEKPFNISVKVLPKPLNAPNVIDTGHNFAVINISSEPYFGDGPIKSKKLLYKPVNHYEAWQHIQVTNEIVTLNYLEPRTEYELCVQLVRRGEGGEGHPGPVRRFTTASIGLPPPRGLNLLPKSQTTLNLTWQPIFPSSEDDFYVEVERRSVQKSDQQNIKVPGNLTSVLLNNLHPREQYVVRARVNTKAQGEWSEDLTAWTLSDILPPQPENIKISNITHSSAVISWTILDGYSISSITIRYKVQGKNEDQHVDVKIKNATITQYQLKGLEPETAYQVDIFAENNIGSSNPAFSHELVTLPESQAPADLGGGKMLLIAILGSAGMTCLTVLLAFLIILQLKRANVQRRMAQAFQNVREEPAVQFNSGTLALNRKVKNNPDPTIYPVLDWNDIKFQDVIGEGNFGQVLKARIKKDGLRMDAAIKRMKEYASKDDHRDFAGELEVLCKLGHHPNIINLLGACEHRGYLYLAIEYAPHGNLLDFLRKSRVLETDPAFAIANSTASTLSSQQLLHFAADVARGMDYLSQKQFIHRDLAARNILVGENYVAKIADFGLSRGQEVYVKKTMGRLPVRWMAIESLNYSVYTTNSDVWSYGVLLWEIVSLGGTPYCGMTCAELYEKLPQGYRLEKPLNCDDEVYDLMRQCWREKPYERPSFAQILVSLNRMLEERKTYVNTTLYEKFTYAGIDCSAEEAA
human Fibroblast Growth Factor Receptor 1 (FGFR1), FGFR1 (gene 2260), sequence (P11362 whole entry, looked up): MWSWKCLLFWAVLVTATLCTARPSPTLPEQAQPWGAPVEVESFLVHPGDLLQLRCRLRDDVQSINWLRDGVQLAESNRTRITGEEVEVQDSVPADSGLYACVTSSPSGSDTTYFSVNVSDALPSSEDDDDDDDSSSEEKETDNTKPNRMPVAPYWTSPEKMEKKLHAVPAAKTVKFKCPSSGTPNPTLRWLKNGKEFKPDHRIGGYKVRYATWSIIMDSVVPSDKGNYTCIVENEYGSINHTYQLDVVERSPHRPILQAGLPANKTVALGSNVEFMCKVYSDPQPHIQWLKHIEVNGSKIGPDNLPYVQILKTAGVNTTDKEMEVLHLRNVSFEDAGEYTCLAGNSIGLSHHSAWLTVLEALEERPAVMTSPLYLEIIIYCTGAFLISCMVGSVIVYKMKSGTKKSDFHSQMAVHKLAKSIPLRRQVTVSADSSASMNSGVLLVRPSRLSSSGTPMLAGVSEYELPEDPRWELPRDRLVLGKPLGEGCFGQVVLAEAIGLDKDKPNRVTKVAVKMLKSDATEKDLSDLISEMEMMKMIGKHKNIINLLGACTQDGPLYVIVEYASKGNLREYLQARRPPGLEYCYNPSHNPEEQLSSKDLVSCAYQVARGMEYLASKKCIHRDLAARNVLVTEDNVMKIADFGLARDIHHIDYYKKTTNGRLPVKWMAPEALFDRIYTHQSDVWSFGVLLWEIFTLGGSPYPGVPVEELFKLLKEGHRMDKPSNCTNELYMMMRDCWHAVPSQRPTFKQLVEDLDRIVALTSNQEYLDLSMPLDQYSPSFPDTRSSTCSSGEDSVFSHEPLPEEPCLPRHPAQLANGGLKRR
human MET Proto-Oncogene, Receptor Tyrosine Kinase (MET), MET (gene 4233), sequence (P08581 whole entry, looked up): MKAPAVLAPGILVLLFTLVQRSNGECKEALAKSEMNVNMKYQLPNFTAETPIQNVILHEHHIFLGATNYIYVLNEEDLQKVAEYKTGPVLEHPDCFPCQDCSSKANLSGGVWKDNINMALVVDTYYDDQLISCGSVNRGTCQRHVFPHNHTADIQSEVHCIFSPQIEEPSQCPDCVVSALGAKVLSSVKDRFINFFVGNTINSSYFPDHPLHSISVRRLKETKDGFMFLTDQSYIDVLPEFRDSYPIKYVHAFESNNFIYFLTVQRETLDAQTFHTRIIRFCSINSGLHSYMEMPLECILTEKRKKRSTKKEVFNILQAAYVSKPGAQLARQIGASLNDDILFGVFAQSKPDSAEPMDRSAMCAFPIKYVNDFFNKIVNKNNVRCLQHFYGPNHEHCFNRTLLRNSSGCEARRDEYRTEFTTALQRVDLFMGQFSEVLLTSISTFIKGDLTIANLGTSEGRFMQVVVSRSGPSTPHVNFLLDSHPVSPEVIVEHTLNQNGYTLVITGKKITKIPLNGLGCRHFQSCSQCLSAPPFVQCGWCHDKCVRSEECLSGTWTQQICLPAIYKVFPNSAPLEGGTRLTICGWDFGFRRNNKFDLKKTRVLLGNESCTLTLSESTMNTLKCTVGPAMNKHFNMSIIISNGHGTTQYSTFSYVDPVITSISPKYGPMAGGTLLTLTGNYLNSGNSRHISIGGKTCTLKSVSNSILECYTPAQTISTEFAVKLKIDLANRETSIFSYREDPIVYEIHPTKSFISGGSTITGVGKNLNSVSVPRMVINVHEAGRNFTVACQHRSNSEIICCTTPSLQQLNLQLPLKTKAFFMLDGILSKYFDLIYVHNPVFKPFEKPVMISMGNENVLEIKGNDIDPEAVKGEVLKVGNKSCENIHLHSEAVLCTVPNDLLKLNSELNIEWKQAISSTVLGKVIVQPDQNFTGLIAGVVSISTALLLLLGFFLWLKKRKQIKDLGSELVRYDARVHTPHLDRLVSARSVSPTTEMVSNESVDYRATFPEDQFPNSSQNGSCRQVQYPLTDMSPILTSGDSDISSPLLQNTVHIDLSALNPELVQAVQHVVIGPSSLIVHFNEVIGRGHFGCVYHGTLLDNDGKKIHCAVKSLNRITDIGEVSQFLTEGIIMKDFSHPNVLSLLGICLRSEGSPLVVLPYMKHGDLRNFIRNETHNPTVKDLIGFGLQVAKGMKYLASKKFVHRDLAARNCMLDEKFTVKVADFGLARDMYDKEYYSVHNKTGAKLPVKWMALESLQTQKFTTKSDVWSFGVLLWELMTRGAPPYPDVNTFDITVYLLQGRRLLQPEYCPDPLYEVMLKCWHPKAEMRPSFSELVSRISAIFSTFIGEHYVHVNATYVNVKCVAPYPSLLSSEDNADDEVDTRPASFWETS
human Aurora Kinase A - serine/threonine-protein Kinase 6 (AurA), AURKA (gene 6790), sequence (O14965 whole entry, looked up): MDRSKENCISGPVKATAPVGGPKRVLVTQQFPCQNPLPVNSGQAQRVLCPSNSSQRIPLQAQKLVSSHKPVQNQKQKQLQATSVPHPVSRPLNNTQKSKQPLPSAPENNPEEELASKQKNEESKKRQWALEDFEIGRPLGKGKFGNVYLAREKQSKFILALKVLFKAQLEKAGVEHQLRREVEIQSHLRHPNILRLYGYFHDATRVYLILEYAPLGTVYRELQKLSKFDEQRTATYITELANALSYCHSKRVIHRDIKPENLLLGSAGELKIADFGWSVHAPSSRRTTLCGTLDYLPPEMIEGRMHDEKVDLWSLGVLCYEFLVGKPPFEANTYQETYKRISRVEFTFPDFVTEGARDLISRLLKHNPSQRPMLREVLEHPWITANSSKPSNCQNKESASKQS
human Phosphatase and Tensin Homolog (PTEN), PTEN (gene 5728), sequence (P60484 whole entry, looked up): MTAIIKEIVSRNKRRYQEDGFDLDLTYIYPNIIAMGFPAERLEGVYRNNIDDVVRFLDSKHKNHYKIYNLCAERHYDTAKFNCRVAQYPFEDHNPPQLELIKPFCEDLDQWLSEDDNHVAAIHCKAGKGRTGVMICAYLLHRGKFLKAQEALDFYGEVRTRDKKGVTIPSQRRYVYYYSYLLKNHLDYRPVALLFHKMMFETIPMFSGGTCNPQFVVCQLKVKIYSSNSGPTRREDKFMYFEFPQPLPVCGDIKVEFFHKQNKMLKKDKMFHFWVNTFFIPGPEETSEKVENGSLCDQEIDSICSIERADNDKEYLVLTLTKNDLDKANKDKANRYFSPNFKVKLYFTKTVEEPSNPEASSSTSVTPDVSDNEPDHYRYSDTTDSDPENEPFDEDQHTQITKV
human Caspase 2 (CASP2), CASP2 (gene 835), sequence (P42575 whole entry, looked up): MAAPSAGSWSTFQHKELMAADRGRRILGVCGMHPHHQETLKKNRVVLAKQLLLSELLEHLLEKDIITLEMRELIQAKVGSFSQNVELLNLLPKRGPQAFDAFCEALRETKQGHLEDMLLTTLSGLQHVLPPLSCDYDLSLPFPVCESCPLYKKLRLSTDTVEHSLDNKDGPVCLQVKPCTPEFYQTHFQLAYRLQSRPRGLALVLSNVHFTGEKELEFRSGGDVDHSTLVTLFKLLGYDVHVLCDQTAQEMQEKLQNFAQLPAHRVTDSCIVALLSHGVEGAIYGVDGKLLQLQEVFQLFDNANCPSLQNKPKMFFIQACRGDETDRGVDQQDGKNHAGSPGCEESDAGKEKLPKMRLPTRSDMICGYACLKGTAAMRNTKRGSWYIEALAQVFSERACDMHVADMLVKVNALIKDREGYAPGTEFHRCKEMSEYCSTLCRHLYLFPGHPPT
human Mitogen-Activated Protein Kinase 1 (MAPK 1), MAPK1 (gene 5594), sequence (P28482 whole entry, looked up): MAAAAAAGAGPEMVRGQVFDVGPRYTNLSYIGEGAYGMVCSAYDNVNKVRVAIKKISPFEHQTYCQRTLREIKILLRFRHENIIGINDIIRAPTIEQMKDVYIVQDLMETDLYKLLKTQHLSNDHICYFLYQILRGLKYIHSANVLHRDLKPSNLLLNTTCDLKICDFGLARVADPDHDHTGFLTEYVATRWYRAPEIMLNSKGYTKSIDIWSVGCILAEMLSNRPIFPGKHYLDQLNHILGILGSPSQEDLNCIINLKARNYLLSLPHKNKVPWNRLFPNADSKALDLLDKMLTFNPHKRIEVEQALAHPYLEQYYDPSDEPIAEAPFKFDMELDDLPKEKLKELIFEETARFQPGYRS

As for `Cc1nc(C)nc(N2C[C@@H](C)N(c3ccnc([C@@H](C)O)n3)[C@@H](C)C2)n1`, the call in test [1] and in test [2] was inactive.
`CCC(O)=C1C(=O)CC(C(=O)O)CC1=O` (centres undefined): the compound was called inactive in test [1], in [3] and in test [4].
Consider `O=C(Nc1ccc([N+](=O)[O-])cc1Cl)c1cc(Cl)ccc1O`, for which the outcome in test [5] and in [6] was inactive.
As for `NCC1(Cc2noc(=O)[nH]2)CCCCC1`, the compound was called inactive in test [1], in test [7], in test [8] and in test [9].
On to `O=C(O)c1ccc2c(c1)nc(C(=O)NC1CCN(C3CC3)CC1)n2Cc1cc(-c2ccc(Cl)s2)on1`, for which the call in test [5], in test [10], in [11] and in test [3] was inactive.
Regarding `O=S1(=O)CCCO1`, in test [5], the outcome was inactive.
Take `Cc1ncc(CO)c(CO)c1O`: the compound was called inactive in test [12].
For `CN(C)CCCN(C)CCCN(C)C`, the compound was called inactive in test [1] and in [8].
In the case of `Cc1cccc([N+](=O)[O-])c1C`, the call in test [1] and in test [13] was inactive.
On to `O=C(O)CC(O)C(=O)O` (centres undefined), for which the outcome in test [5] and in [7] was inactive.
Turning to `CN(C)c1ccc(Cc2ccc(N(C)C)cc2)cc1`, in [5], the outcome was inactive.
In the case of `c1ccc2ccccc2c1`, the compound was called inactive in [5], in [6], in [11], in [14] and in [2].
Consider `O=C(O)c1cc(N=Nc2ccc(S(=O)(=O)Nc3ccccn3)cc2)ccc1O`, for which the call in [5], in test [10], in [11], in test [3] and in [15] was inactive.
Turning to `COC(=O)CCCCC(=O)OC`, the result in [10] and in test [8] was inactive.
As usually defined, the AC50 is the midpoint of the concentration-response curve, whichever way the signal moves. Turning to `Nc1ccccc1N`, the AC50 in [11] was 32.2 µM (active); in test [13] it was 7.6 µM (active).
For the compound `C#C[C@]1(O)CC[C@H]2[C@@H]3CCC4=CC(=O)CC[C@@H]4[C@H]3CC[C@@]21C`, the outcome in [16], in test [3] and in [17] was inactive.
As for `CCCCC(CC)COC(=O)CCCCC(=O)OCc1ccccc1` (centres undefined), the call in test [10] and in [3] was inactive.
Regarding `CC(C)=CCC/C(C)=C\CO`, the compound was called inactive in test [10].
As to `COCCO`, the compound was called inactive in [18], in [10], in test [6], in test [14] and in test [2].
